For five molecules, z-score and composite z-score results are on record in PubChem BioAssay.

Active and inactive are the calls of the source.

Assay [1] in a line: E. coli DRC41 culture turbidity changes, primary screen, E. coli filamentation inducer project, strain DRC41, OD650, 48 h (AID 1152).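 Further: E. coli MC1000 strain DRC41 lacking acrAB efflux pump and sulA.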 As to conditions: E. coli DRC41 (acrAB sulA), higher = more signal, called active from +8 up or from −8 down.
Assay [2] is described as follows: small-molecule binders of probe aLefty1, primary screen, biochemical, small-molecule microarray, 635/667 nm fluorescence (AID 1153).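 Further: score merges spot fluorescence with signal-to-noise ratio from the scanned slide images.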 As to conditions: higher = more signal.
A short description of assay [3]: PSAC antagonists in infected red cells, primary screen, cell-based, P. falciparum Indochina, OD700, 1 h (AID 1154). As to conditions: P. falciparum Indochina infected RBC osmotic lysis, higher = more signal, called active from +8 up or from −8 down.
Assay [4] can be described thus: PSAC antagonists in infected red cells, primary screen, cell-based, P. falciparum Indochina, OD700, 2 h (AID 1155).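 Further: lysis reports solute entry through the parasite surface anion channel PSAC; channel blockers reduce lysis of infected cells.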 The following applies: P. falciparum Indochina infected erythrocytes, osmotic lysis OD700; higher = more signal, called active from +8 up or from −8 down.
Assay [5] can be described thus: osmotic lysis modulators in infected erythrocytes, primary screen, PSAC antagonist project, cell-based, P. falciparum Indochina, OD700, 3 h (AID 1156). As to conditions: higher = more signal, called active from +8 up or from −8 down.
Assay [6] can be described thus: PSAC antagonists in infected red cells, primary screen, cell-based, P. falciparum Indochina, OD700, 18 h (AID 1157). The following applies: P. falciparum Indochina infected erythrocytes, osmotic lysis OD700, 18 h; higher = more signal, called active from +8 up or from −8 down.
Assay [7] in a line: modulators of S6 phosphorylation in cells, primary screen, cell-based, A549, cytoblot, luminescence, serum-stimulated (AID 1158).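 Further: serum-stimulated A549 lung adenocarcinoma cells; signal is phosphorylated S6 detected by cytoblot immunostaining with HRP secondary.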 As to conditions: A549 phospho-S6 cytoblot, 5 h, higher = more signal.
Assay [8] concerns the target NADPH oxidase 2 (Homo sapiens) (UniProt P04839). The assay is described as follows: NOX2-dependent H2O2 signal modulators, primary screen, NOX inhibitor project, cell-based, HEK293-NOX2, PMA-stimulated, Amplex Red fluorescence (AID 1159). Further: test concentration not given here. As to conditions: 45 min, higher = more signal, called active from +8 up or from −8 down.
Assay [9] concerns the target NADPH oxidase 4 (Homo sapiens) (UniProt Q9NPH5). In words: NOX4-dependent H2O2 signal modulators, primary screen, NOX inhibitor project, cell-based, HEK293-NOX4, tetracycline-induced, Amplex Red fluorescence (AID 1160). As to conditions: 45 min, higher = more signal, called active from +8 up or from −8 down.
In assay [10] the target is NADPH oxidase 5 (Homo sapiens) (UniProt Q96PH1). In words: NOX5-dependent H2O2 signal modulators, primary screen, NOX inhibitor project, cell-based, HEK293-NOX5, Amplex Red fluorescence (AID 1161). As to conditions: HEK293-NOX5, ionomycin, 45 min, higher = more signal.
Chain of NADPH oxidase 5 (Homo sapiens) (Q96PH1 whole entry, looked up): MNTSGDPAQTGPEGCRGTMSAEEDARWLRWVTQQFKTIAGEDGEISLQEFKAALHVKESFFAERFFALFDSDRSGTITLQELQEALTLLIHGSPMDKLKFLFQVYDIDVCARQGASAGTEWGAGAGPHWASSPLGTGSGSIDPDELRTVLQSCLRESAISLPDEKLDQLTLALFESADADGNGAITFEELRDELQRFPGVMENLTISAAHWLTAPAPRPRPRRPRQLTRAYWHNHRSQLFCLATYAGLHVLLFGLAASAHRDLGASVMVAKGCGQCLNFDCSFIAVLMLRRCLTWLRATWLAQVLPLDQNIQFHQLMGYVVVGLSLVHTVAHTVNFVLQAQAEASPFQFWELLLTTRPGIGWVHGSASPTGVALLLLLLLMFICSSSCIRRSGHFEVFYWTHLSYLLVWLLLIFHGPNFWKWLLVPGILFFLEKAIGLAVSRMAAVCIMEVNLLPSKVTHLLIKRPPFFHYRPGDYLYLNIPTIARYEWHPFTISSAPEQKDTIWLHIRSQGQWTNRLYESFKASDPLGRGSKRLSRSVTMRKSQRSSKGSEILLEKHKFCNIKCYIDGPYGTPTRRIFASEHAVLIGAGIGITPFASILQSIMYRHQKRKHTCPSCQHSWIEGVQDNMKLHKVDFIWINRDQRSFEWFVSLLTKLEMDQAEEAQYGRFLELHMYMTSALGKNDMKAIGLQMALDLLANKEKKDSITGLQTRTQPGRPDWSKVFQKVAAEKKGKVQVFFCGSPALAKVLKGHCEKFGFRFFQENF
A short description of assay [11]: A549 cell viability effects, profiling panel, calcein-AM fluorescence, 48 h, basal (AID 1162). Further: test concentration not given here. The following applies: higher = more signal.
The nature of assay [12]: adipocyte viability effects, profiling panel, cell-based, 3T3-L1 adipocytes, calcein-AM fluorescence, 48 h, basal (AID 1163). Further: test concentration not given here. The following applies: 3T3-L1 adipocytes viability, higher = more signal.
Assay [13] can be described thus: HepG2 cell viability effects, profiling panel, calcein-AM fluorescence, 48 h, basal (AID 1164). Further: test concentration not given here. As to conditions: higher = more signal.
Assay [14] can be described thus: MM1S cell viability effects, profiling panel, calcein-AM fluorescence, 48 h, basal (AID 1165).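 Further: viability of MM1S multiple myeloma cells under basal unstimulated conditions; test concentration not given here.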 As to conditions: higher = more signal.
The nature of assay [15]: basal RPMI8226 viability, no added stimulus, profiling panel, cell-based, calcein-AM fluorescence, 48 h, PK04 Diversity Set (AID 1166).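 Further: cells grown under basal conditions without added stimulus; test concentration not given here.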 The following applies: RPMI8226 myeloma viability, higher = more signal.
Assay [16] in a line: basal HepG2 mitochondrial membrane potential changes, profiling panel, cell-based, JC-1 fluorescence, 24 h, 100 nL compound (AID 1167). Further: test concentration not given here. As to conditions: higher = more signal.
Assay [17] can be described thus: basal 3T3-L1 adipocyte mitochondrial potential changes, profiling panel, cell-based, JC-1 fluorescence, 3T3-L1 adipocytes, 24 h, 100 nL compound (AID 1168). Further: test concentration not given here. The following applies: JC-1 mitochondrial fluorescence, higher = more signal, called active from +8 up or from −8 down.
Assay [18] can be described thus: basal RPMI8226 mitochondrial membrane potential changes, profiling panel, cell-based, JC-1 fluorescence, 24 h, 100 nL compound (AID 1169). Further: test concentration not given here. As to conditions: RPMI8226 myeloma, JC-1 mitochondrial potential fluorescence, higher = more signal.
The nature of assay [19]: basal MM1S mitochondrial membrane potential changes, profiling panel, cell-based, JC-1 fluorescence, 24 h, 100 nL compound (AID 1170). Further: test concentration not given here. As to conditions: higher = more signal.
A short description of assay [20]: A549 lung cancer cell viability effects, profiling panel, resazurin fluorescence, 24 h, PK04 Diversity Set (AID 1171). Further: test concentration not given here. The following applies: higher = more signal, called active from +8 up or from −8 down.

Chain of NADPH oxidase 4 (Homo sapiens) (Q9NPH5 whole entry, looked up): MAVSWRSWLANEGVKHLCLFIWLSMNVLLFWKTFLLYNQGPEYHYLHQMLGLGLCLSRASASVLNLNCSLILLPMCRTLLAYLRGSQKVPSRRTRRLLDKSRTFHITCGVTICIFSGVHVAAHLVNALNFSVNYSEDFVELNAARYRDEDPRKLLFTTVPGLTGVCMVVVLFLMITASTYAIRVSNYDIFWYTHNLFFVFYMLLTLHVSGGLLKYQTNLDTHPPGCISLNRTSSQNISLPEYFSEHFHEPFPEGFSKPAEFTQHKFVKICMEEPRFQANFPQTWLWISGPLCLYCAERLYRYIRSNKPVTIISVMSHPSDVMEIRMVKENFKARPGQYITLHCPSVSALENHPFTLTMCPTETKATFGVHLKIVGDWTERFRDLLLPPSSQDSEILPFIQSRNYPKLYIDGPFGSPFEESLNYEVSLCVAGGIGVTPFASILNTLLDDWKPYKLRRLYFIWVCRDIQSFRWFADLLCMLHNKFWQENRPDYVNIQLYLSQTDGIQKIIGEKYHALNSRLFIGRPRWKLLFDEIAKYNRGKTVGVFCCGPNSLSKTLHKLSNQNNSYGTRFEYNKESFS
Chain of NADPH oxidase 2 (Homo sapiens) (P04839 whole entry, looked up): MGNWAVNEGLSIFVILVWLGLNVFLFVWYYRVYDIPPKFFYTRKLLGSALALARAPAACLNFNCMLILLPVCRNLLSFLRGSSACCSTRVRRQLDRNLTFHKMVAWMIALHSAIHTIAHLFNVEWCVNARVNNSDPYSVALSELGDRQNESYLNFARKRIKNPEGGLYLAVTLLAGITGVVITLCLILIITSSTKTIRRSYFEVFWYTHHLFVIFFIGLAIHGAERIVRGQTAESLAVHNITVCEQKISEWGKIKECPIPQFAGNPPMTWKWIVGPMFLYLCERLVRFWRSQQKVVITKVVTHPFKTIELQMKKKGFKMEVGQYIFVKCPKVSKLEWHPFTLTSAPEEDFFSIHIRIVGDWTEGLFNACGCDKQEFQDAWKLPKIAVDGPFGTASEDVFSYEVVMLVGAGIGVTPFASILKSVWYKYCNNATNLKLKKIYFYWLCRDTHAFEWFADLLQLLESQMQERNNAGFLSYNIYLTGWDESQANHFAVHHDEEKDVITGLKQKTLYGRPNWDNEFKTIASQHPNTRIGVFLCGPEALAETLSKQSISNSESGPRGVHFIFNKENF

Consider `[N-]=[N+]=Nc1ccccc1[C@@H]1OC(c2ccc(OCCCO)cc2)=N[C@]1(CCS(=O)(=O)c1ccccc1)C(=O)N1CCCCC1`, for which the z-score in assay [1] is -0.112 (inactive); in [3], 30.2 (active); in assay [4], 25 (active); in assay [5], 1.7 (inactive); in assay [6], 3.94 (inactive); in [7] it was -0.174. Besides, the z-score in [8] was -1.33 (inactive); in assay [9] it was 1.85 (inactive); in assay [10], 1.52; in assay [11], -0.564; in assay [12] it was -0.56; in assay [13], -0.0675. Besides, the z-score in [14] was -0.92; in assay [15], -0.739; in assay [16] it was -0.827; in assay [17], 0.0238 (inactive); in assay [18], -0.881; in assay [19] it was -0.923. In addition, the z-score in [20] is -0.127 (inactive). For the same molecule, the composite z-score in assay [2] is 1.12.

Consider `C=CCOC(=O)[C@@H]1[C@H]2C(=O)O[C@H](c3ccccc3)[C@H](c3ccccc3)N2[C@H](c2ccc(OCCOC(=O)[C@H]3C[C@H]4C(=O)N[C@@H](CC(C)C)C(=O)N4[C@H]3c3cccc(OCCO)c3)cc2)[C@@]12C(=O)Nc1ccc(I)cc12`, for which the z-score in assay [1] was -0.0888 (inactive); in [3] it was 2.85 (inactive); in assay [4] it was -0.154 (inactive); in [5] it was 0.789 (inactive); in assay [6] it was -1.24 (inactive); in assay [7], 0.456. Further, the z-score in assay [8] was 1.07 (inactive); in assay [9] it was 1.02 (inactive); in [10] it was 0.73; in assay [11] it was 0.704; in [12], 1.54; in assay [13], -0.533. Further, the z-score is -0.727 in assay [14]; -1.34 in assay [15]; -1.91 in assay [16]; 1.59 (inactive) in assay [17]; -0.946 in assay [18]; -1.2 in assay [19]. The z-score in [20] is -0.304 (inactive). This molecule gave a composite z-score in [2] of 0.185.

Consider `CN1C(=O)C2C(C1=O)C1C=C(c3ccc(CO)cc3)C2C(C2CC2)N1Cc1cc2c(cc1Br)OCO2` (stereo not given), for which the z-score is -0.515 (inactive) in assay [1]; 19.5 (active) in assay [3]; 3.1 (inactive) in assay [4]; 1.2 (inactive) in assay [5]; -0.898 (inactive) in assay [6]; 1.05 in [7]. Further, the z-score in [8] was -1.18 (inactive); in assay [9], -1.04 (inactive); in assay [10] it was -0.488; in assay [11], 0.302; in assay [12] it was 0.575; in assay [13], 1.81. In addition, the z-score is -0.387 in assay [14]; -1.75 in assay [15]; 3.74 in assay [16]; 0.673 (inactive) in [17]; -0.73 in [18]; -0.565 in assay [19]. Further, the z-score in assay [20] was -1.84 (inactive). This molecule also displayed a composite z-score in [2] of 0.464.

`CN(C)CCCCCCNC(=O)[C@@H]1C[C@@H]2C(=O)N[C@@H](Cc3ccccc3)C(=O)N2[C@@H]1c1cccc(OCCO)c1`: the z-score was 0.392 (inactive) in assay [1]; 3.81 (inactive) in [3]; 0.415 (inactive) in [4]; 0.407 (inactive) in assay [5]; 0.154 (inactive) in assay [6]; -0.243 in assay [7]. Besides, the z-score in assay [8] is 1.08 (inactive); in assay [9], 1.4 (inactive); in assay [10], 1.4; in assay [11], -0.778; in [12], 0.559; in [13], -0.857. Besides, the z-score was 0.802 in assay [14]; -0.555 in assay [15]; -1.02 in assay [16]; -0.822 (inactive) in assay [17]; 0.0287 in [18]; 0.316 in [19]. Also, the z-score in [20] was -0.115 (inactive). In addition, in assay [2], the composite z-score came to 0.073.

`COC(=O)C(CC#Cc1ccc2c(c1)[C@]1(C(=O)N2)[C@H](C(=O)N2CCCCCCC2)[C@H]2C(=O)O[C@H](c3ccccc3)[C@H](c3ccccc3)N2[C@@H]1c1ccccc1OCCO)C(=O)OC`: the z-score in assay [1] was -0.984 (inactive); in [3], 1.49 (inactive); in assay [4], 0.918 (inactive); in [5] it was 0.573 (inactive); in assay [6] it was 0.417 (inactive); in [7], -0.0756. Besides, the z-score was 0.445 (inactive) in [8]; 0.262 (inactive) in [9]; 1.22 in assay [10]; -0.65 in assay [11]; 0.091 in [12]; 0.491 in [13]. In addition, the z-score is -0.216 in assay [14]; -0.421 in assay [15]; 0.0896 in [16]; 1.09 (inactive) in assay [17]; -0.835 in assay [18]; -1.33 in [19]. Further, the z-score in assay [20] is 0.901 (inactive). The molecule further came in with a composite z-score in [2] of 3.08.
